Screening data (PubChem BioAssay)
M1 antag: blocks the rat M1 muscarinic receptor response to acetylcholine; P08482; B-score at 10 µM; CHO-M1 cells, Fluo-4 calcium, ACh EC80 antagonist mode; stronger effect = lower value; AID 628; hit rate 3.4% among 64,000;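 active means calcium fluorescence response, raw or row-and-column corrected B-score, differing from the plate sample mean either way at a set confidence level, mostly lower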
D1 allo mod: allosterically modulates the human D1 dopamine receptor; P21728; HEK293 D1, CRE-luciferase, dopamine EC30 potentiation; actives deviate in either direction; B-score at 10 µM; hit rate 5.9% among 58,000;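 active means luminescence count or its row- and column-corrected plate score outside the 99.7% band of the plate's sample wells, on either side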
hDAT+cocaine: changed human dopamine transporter uptake under cocaine IC80; Q01959; LLC-PK1 hDAT cells, [14C]-dopamine uptake with cocaine IC80; actives deviate in either direction; B-score at 10 µM; hit rate 1.3% among 110,000; AID 449768;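 active means Z score or B-score, a plate-position-corrected score, falls beyond the plate's 99.7% confidence bounds, in either direction; inactive means both scores lie inside the 99.7% bounds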;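 further: scored against the spread of the other compound wells on the same plate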
FXIa inh mix: factor XIa (human) inhibition, mixture screen. hit rate 0.19% among 62,000. inhibition, % at 5 µM. purified FXIa, fluorogenic substrate, pooled mixtures. P03951. AID 680;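 further: each value is inhibition by a whole ten-compound pool holding the compound; 0% = enzyme with no mixture and 100% = wells lacking enzyme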
FXIIa inh mix: blocks human factor XIIa in pooled compound mixtures; P00748; purified FXIIa, fluorogenic substrate; inhibition, % at 5 µM; hit rate 0.2% among 62,000;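 further: 0% = enzyme without compound and 100% = no enzyme blank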
Target sequence (P00748 20-372 limits assumed): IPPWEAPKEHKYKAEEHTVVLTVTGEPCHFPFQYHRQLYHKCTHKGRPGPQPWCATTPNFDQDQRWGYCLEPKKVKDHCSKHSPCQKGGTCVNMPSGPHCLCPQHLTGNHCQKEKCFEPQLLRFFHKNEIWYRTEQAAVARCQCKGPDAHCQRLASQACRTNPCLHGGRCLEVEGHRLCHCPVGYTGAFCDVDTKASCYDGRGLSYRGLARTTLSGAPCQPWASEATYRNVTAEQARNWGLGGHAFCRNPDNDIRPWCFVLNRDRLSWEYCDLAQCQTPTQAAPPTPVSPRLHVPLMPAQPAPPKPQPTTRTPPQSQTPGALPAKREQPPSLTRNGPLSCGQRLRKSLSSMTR
Target sequence (P00748 373-615 limits assumed): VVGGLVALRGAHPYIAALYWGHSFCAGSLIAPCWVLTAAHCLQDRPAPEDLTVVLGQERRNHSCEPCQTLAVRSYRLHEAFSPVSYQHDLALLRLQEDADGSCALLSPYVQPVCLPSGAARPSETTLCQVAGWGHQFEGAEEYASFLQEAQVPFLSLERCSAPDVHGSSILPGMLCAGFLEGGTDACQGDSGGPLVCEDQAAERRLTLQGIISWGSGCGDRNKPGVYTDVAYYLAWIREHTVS
M1 agonist: agonists of M1 muscarinic receptor. CHO-M1 cells, Fluo-4 calcium fluorescence, agonist mode; stronger effect = higher value. B-score at 10 µM. hit rate 3% among 64,000. AID 626;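 active means fluorescence rise, raw or as B-score row- and column-corrected plate score, outside the 99.7% band of its plate's samples, either direction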
D1 mod confirm: D1 receptor (human) allosteric modulation, confirmed; shares compounds with D1 allo mod; HEK293 D1 CRE-luciferase, dopamine EC30 potentiation; stronger effect = higher value; luminescence at 10 µM; hit rate 88% among 2,200; AID 642;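 active means luminescence in either of two replicates above the same-plate mean plus 3 SD of the low-dose dopamine control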
D1 ag no DA: secondary test of D1 modulators: activity without dopamine. luminescence at 10 µM. hit rate 0.8% among 1,900. AID 646. HEK293 D1 CRE-luciferase, luminescence, no dopamine; stronger effect = higher value. shares compounds with D1 allo mod; in the data active means luminescence above about 3900
Isoprot counter: counter-screen for D1 modulators: isoproterenol response in HEK293 cells; shares compounds with D1 allo mod; HEK293 D1 CRE-luciferase, isoproterenol EC30 counter-screen; calls only at 10 µM; hit rate 63% among 2,200; AID 647;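 active means luminescence in either replicate above plate mean of wells with a partly effective reference agonist dose plus 3 SD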;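 further: isoproterenol raises cAMP through native beta-adrenoceptor Gs so signal bypasses D1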
* marks the source's active call; other numbers are inactive results; i = inactive; . = no result shown; + = active, no number. Most compounds without a hit are left out; they make up all but 7.4% or so of the library. Unless noted, no stated cut-off is given here; in the data, active means inhibition above about 20% (passing the limit was not always enough); inactive means the rest.

SMILES	M1 antag	D1 allo mod	hDAT+cocaine	FXIa inh mix	FXIIa inh mix	M1 agonist	D1 mod confirm	D1 ag no DA	Isoprot counter
OC(CN1CCOCC1)CN1CCOCC1	-0.23	2.6*	.	8	2	-0.53	6000	1732	i
Cc1nn2c(N3CCCC3)cc(C(C)C)nc2c1-c1ccccc1	1.1	5.3*	-0.24	4	12	0.19	5624*	1528	i
Cc1ccc(-c2nnc3c4ccccc4c(C)nn23)cc1NC(=O)CN1CCOCC1	.	0.25	-0.4	9	-19	.	.	.	.
Cc1ccc(CSc2nnc(-c3ccco3)o2)cc1	.	.	0.63	.	.	.	.	.	.
O=C(CCC(=O)c1cccs1)Nc1ccccc1F	-0.26	0.025	-0.064	-2	-21	0.51	.	.	.
CCOc1ccc(NC(=O)c2ccccc2OCC(=O)c2ccc(C)cc2)cc1	.	.	-0.27	.	.	.	.	.	.
CCC(=O)Nc1nc2ccc(S(C)(=O)=O)cc2s1	.	.	-1.2	.	.	.	.	.	.
COc1cc(C(=O)Nc2cccc(-c3nc4cc(C)cc(C)c4o3)c2)cc(OC)c1OC	-0.37	-1.5	0.089	-6	-17	0.34	.	.	.
O=C(NCCc1csc(-c2cccnc2)n1)c1cccc2ccccc12	.	.	-0.35	.	.	.	.	.	.
COCCNC(=O)CN(C(=O)CCC(=O)Nc1ccccn1)c1ccc(F)c(Cl)c1	0.61	1.1	-0.21	-4	4	-0.087	.	.	.
COc1ccc(-c2c(C)n([O-])c3c([n+]2=O)CCC3)cc1OC	0.51	2.3*	-1.1	7	4	-0.022	4884	1632	i
COc1cccc(-n2nnnc2SCC(=O)c2cc(OC)ccc2OC)c1	.	4.2*	-0.18	11	1	.	4344	1632	i
O=S(=O)(Nc1cc(Cl)ccc1N1CCCCC1)c1cccs1	0.12	29*	-1.2	9	5	-0.21	7016*	1392	i
Cc1cccc(CCNS(=O)(=O)c2cnc[nH]2)c1	-0.25	4.4*	-0.76	4	1	0.031	5408	1484	i
CC(C)CSc1nc2c(c(=O)[nH]c(=O)n2C)n1CCc1ccccc1	0.5	19*	-0.38	7	1	0.4	14104*	1444	+
COCCCn1c2nc3ccccc3nc2c2c(=O)n(CC3CCCO3)cnc21 (configuration not stated)	0.3	6.4*	-0.27	.	.	0.96	8104*	.	i
CC(=O)COc1ccc2c3c(c(=O)oc2c1C)CCCCC3	-1.6	4.2	-0.022	-8	-2	-0.33	.	.	.
Cc1ccc2nc(NCCO)nc(-c3ccccc3)c2c1	-0.96	14*	.	1	2	-0.16	19388*	.	+
CC1=CC(C)(C)N2C(=O)C3(SCC(=O)N3c3ccc(F)cc3)c3cc(C)cc1c32 (configuration not stated)	.	.	-0.42	.	.	.	.	.	.
O=C(NCc1cccnc1)C(C(=O)c1ccc(F)cc1)n1ccccc1=O (configuration not stated)	1.6	-0.24	-0.82	2	3	1.8	.	.	.
CSc1nc2c(c(=O)[nH]c(=O)n2C)n1C/C=C(\C)Cl	0.29	15*	0.54	-31	0	1.1	24712*	1588	+
COC(=O)c1ccc(NC(=O)C2CCCN(S(=O)(=O)c3cnc[nH]3)C2)cc1 (configuration not stated)	0.19	0.019	-0.88	1	10	0.1	.	.	.
Fc1ccccc1CSc1nnnn1-c1ccc2c(c1)OCO2	-0.27	5.1*	-0.54	-1	7	0.64	11056*	1596	i
COc1ccc(CCNC(=O)c2ccc(N3CCCC3=O)cc2)cc1OC	1.3	1.5	-0.44	7	10	0.019	.	.	.
O=C(Cc1ccccc1)Nc1ccc(N2CCCC2)cc1	.	.	1.4	.	.	.	.	.	.
Cc1ccc(C(c2nnnn2C(C)(C)C)N(Cc2ccco2)Cc2cccs2)cc1 (configuration not stated)	0.19	-2.2	0.52	6	5	6.5	.	.	.
Cc1ccc(C)n1-n1cnc2scc(-c3cccs3)c2c1=O	0.13	17*	1	-1	-23	-0.055	24272*	1704	+
